Most compounds without a hit are left out; they make up all but 3.5% or so of the library.
MITF primary: human MITF inhibition, primary screen. AlphaScreen MITF homodimerization, bead proximity signal. inhibition, % at 2.6 µM. 0.91% of 650,000 active. AID 1259374; in the data active means inhibition above about 50%
GPR151 activ: activates the human receptor GPR151. Q8TDV0. PathHunter beta-arrestin GPR151 cells, luminescence. activation, % at 11.2 µM. 1% of 650,000 active. AID 1508602; in the data active means activation above about 4.9%
FBW7 activator: activators of human E3 ligase FBW7; AID 1259310; AlphaScreen FBW7–phospho-cyclin E peptide binding, activator screen; normalized activity (activation), % at 26.1 µM; 0.13% of 650,000 active; in the data active means normalized activity above about 1.9%;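 further: purified mutant Fbw7 with reduced substrate affinity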
Target sequence (Q969H0 whole entry, looked up): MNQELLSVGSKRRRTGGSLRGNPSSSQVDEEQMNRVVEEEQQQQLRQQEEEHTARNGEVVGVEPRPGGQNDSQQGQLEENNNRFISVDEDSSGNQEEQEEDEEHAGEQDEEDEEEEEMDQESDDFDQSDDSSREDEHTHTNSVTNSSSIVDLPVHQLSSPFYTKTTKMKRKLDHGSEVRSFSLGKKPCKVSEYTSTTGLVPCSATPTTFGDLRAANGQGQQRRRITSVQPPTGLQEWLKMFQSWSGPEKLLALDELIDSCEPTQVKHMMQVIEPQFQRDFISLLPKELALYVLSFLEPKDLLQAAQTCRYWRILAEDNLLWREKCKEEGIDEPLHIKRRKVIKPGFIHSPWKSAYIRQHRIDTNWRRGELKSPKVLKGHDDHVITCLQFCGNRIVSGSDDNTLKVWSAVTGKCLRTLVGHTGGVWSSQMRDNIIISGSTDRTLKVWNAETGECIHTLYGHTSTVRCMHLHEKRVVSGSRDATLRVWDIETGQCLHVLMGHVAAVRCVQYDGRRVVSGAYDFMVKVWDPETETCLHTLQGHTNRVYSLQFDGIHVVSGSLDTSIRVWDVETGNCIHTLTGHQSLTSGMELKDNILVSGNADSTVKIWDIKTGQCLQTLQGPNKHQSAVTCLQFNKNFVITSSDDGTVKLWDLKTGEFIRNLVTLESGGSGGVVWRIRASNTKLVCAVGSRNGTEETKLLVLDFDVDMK
TEAD-YAP block: TEAD-YAP interaction inhibition. HEK-TIYL cells, TEAD-Gal4/YAP UAS-luciferase luminescence. inhibition, % at 9.12 µM. 1.4% of 640,000 active. AID 1259422; in the data active means inhibition above about 32%
Each line names hits and unclear results; the compound was inactive in the other large screens.

COCCOC(=O)c1[nH]c2c(c1C)C(=O)CC(c1ccccc1Cl)C2 (stereo not drawn)	TEAD-YAP block 40
O=C1Nc2c(C(F)(F)F)cccc2C12SCCS2	TEAD-YAP block 33.8
COc1ccc(OCC(=O)Nc2cc([N+](=O)[O-])ccc2O)cc1	TEAD-YAP block 89.6
CCOc1cc(C#N)c(NC(=O)c2cccnc2)cc1OCC	TEAD-YAP block 54.7
Cc1cccc(C)c1NC(=O)CSC1=C(C#N)C(c2ccco2)C2=C(CCCC2=O)N1 (stereo not drawn)	none
CCCCn1c(=NC(=O)c2c(-c3ccccc3Cl)noc2C)c(C(=O)OCC)cc2c(=O)n3ccccc3nc21	none
C[C@@H]1C[C@@H](C(=O)N2CCOc3ccc(CN4CCOCC4)cc3C2)NC(=S)N1	none
Clc1ccc(Nc2nc3nonc3nc2N2CCCCC2)cc1	TEAD-YAP block 33
CC(=O)c1cccc(NC(=O)CN(c2ccccc2)S(C)(=O)=O)c1	FBW7 activator 1.9
Cc1ccc(C(=O)Nc2cnn(-c3ccc(C(=O)N4CCC(O)CC4)cc3)c2)c(C)c1	none
CCN(CC)C(=O)C1CCCc2c1[nH]c1ccc(Cl)cc21 (stereo not drawn)	TEAD-YAP block 59
COc1ccc(-c2nc(C(N)=O)c3[nH]c(=O)n(-c4ccccc4OC)c3n2)cc1	TEAD-YAP block 48.4
CCCOC(=O)c1ccc(Br)c([N+](=O)[O-])c1	none
COC(=O)c1ccc(Br)c(S(=O)(=O)N2CCCCC2)c1	FBW7 activator 1.9
CCN1C=C/C(=C/c2cccc[n+]2C)c2ccccc21	TEAD-YAP block 82
CCOc1ccc(CN2CCC(C(=O)N3CCN(CC)CC3)CC2)cc1	none
COc1ccc(OC)c(CNS(=O)(=O)c2ccc3c(c2)oc(=O)n3C)c1	none
CCSC1=C(C#N)C(c2ccc(Cl)cc2)CC(=O)N1 (stereo not drawn)	none
CN(Cc1ccccc1)C(=O)CN(C)S(=O)(=O)c1ccc(Br)cc1	none
CC(=O)Nc1ccc(NC(=O)C2CCN(c3nc4ccccc4s3)CC2)cc1	TEAD-YAP block 36
CC(C)n1cnc2c(NCc3cccc(C(F)(F)F)c3)nc(NCc3cccnc3)nc21	TEAD-YAP block 40
CC(C)CC(=O)Nc1ccc2nn(-c3ccccc3)nc2c1	FBW7 activator 3.0
COc1ccc(NS(=O)(=O)c2ccc(-n3cccn3)cc2)cc1OC	TEAD-YAP block 40
O=C(Nc1ccc(Oc2ccccc2)cc1)c1ccc2c(=O)n(-c3cc(C(F)(F)F)ccc3Cl)c(=S)[nH]c2c1	TEAD-YAP block 35.7
Cc1ccc2nsnc2c1S(=O)(=O)Nc1ccc(I)cc1	TEAD-YAP block 55
CC(C)(C)CC(=O)N1CCc2cc(-c3csc(NC(=O)c4cccnc4)n3)ccc21	TEAD-YAP block 36
Cc1ccc(C2=NN(S(C)(=O)=O)C(c3ccccc3F)C2)cc1 (stereo not drawn)	none
CS(=O)(=O)c1cnc(-c2ccncc2)nc1-c1ccc(C(F)(F)F)cc1	none
NC(=O)c1c(NC(=O)CCl)sc2c1CCC2	TEAD-YAP block 60.9
CC1CCC(N2CCN(C(=O)c3ccccc3)CC2)CC1 (stereo not drawn)	none
O=C(NC1CC1)c1ccc(-c2ccc(C(=O)NC3CCN(Cc4ccccc4)CC3)s2)cc1	none
c1cnc2ccc(Nc3nc(Nc4ccc5c(c4)OCO5)c4ncn(-c5ccsc5)c4n3)cc2c1	FBW7 activator 8.5, TEAD-YAP block 45
CCOc1ccc(NC(=O)CC2SC(=O)NC2=O)cc1 (stereo not drawn)	none
CN1CCN(c2ccc([N+](=O)[O-])cc2C(=O)N2CCCCC2)CC1	none
Cc1ccc2c(c1)C(=O)N(CCCC(=O)O)C2=O	none
O=[N+]([O-])c1cccc(C(Nc2ccccn2)c2ccc3cccnc3c2O)c1 (stereo not drawn)	TEAD-YAP block 79.1
COC(=O)c1ccc2c(=O)n(CCc3ccc(OC)c(OC)c3)c(SCC(=O)Nc3ccc(C)cc3)nc2c1	none
CCN(CC)CCCNc1nc2cc(OC)c(OC)cc2c2nc(-c3ccccc3)nn12	TEAD-YAP block 32
O=C(NCc1noc2ccccc12)NC1CC1	none
COc1cc(CN2C(=O)c3ccc(F)cc3C2=O)cc(OC)c1OC	none
O=C(CSc1nc2cc(C(=O)NCC3CCCO3)ccc2c(=O)n1CC1CCCO1)NC1CCCCC1 (stereo not drawn)	none
O=C1CC(=O)N(c2ccc(Cl)c(Cl)c2)N1	none
CCOC(=O)c1sc2nc(SCc3ccccc3C)n(Cc3ccco3)c(=O)c2c1C	none
COc1cc(C(=O)Nc2ncc(Cc3cccc(Cl)c3)s2)cc(OC)c1OC	TEAD-YAP block 54
O=C(N/N=C/c1ccccc1O)c1ccc(F)cc1	none
COc1ccc(/C=C2\C(=O)ON=C2C)cc1O	MITF primary 52.1
O=C(O)COc1ccc(/C=C/c2nc3ccccc3s2)cc1	TEAD-YAP block 71.6
O=C1Cc2ccccc2C2(CCN(Cc3ccc(C(=O)c4ccccc4)cc3)CC2)N1	TEAD-YAP block 36.3
Clc1ccc(CN2CCN(/N=C/c3c(Cl)nc4sccn34)CC2)cc1	TEAD-YAP block 40
O=C(O)c1cccc2c1NC(c1ccccc1[N+](=O)[O-])C1CC=CC21 (stereo not drawn)	MITF primary 67
CC(C)n1c(NCCCN2CCCC2=O)nc2c(Nc3ccccc3)ncnc21	TEAD-YAP block 35
O=C(COC(=O)c1cccs1)NC1CC1	none
O=C(NC1CCSC1=O)c1ccc([N+](=O)[O-])o1 (stereo not drawn)	none
O=C(CN1C(=O)c2ccccc2C1=O)NNC(=O)c1cc2c(s1)CCCC2	none
O=C(N/N=C/c1cccc([N+](=O)[O-])c1)C(=O)N/N=C/c1cccc([N+](=O)[O-])c1	none
COc1ccc(S(=O)(=O)Oc2cc(C)cc(C)c2CN2CCOCC2)cc1	TEAD-YAP block 37
COc1cccc(N/C(N)=N/c2nc(C)cc(C)n2)c1	TEAD-YAP block 53.3
Cc1ccccc1CN1CCN(C(=O)C(c2ccccc2)c2ccccc2)CC1	none
COc1ccccc1CN1CCN(C(=O)c2cccs2)CC1	none
O=C(O)CCCN1C(=O)/C(=C\c2ccc(OC(F)F)cc2)SC1=S	TEAD-YAP block 59
Cc1cccn2cc(-c3ccc(NC(=O)C(C)(C)C)cc3)nc12	TEAD-YAP block 64
CCOc1ccc(-c2nn3c(COc4ccccc4)nnc3s2)cc1	none
Oc1cccc2ccc(/C=C/c3ccccc3)nc12	TEAD-YAP block 32
CC(C(=O)c1ccc(-c2ccccc2)cc1)[n+]1ccc2ccccc2c1 (stereo not drawn)	TEAD-YAP block 56
O=C(O)c1ccc(S(=O)(=O)Cc2ccccc2F)c([N+](=O)[O-])c1	none
Cc1ccc(C(=O)NCc2n[nH]c(=S)n2-c2cccc(C(F)(F)F)c2)cc1C	none
CCCCCCCC1CCc2nc(-c3ccc(F)cc3)ccc2C1 (stereo not drawn)	none
COc1cc(C(=O)Nc2sc3c(c2C#N)CCC(C)C3)c(Br)c(OC)c1OC (stereo not drawn)	TEAD-YAP block 34
COc1cc(C=C(C#N)C#N)ccc1OC(=O)c1cccs1	none
COC(=O)C(C)Sc1nnc(COc2ccc(C)cc2)n1C (stereo not drawn)	none
COc1ccc(CN2CC(=O)N(c3ccc(Cl)c(C)c3)C2=S)cc1OC	none
N#CC(NC(=O)c1ccc(Cl)cc1)=C(Cl)Cl	TEAD-YAP block 37
Cn1c(=O)c2c(nc(N3CCN(c4ccccc4)CC3)n2Cc2ccccc2)n(C)c1=O	none
O=C(c1ccc2c(c1)CCO2)N1CCC2(CC1)OCc1cc(Cl)ccc1O2	TEAD-YAP block 37
O=C(Nc1ccc(O)cc1)c1ccc(N2C(=O)c3cccc([N+](=O)[O-])c3C2=O)cc1	TEAD-YAP block 35
O=C(Cc1cn(-c2ccc(N3CCOCC3)nn2)c2ccccc12)NCCN1CCOCC1	none
CCOC(=O)c1sc(NC(=O)CSc2nnc(CNC(=O)Cc3ccccc3)n2-c2ccccc2OC)c(C(=O)OCC)c1C	none
Cc1ncc(CO)c(/C=N/NC(=O)c2ccccc2O)c1O	none
CC(C)N(CCNC(=O)c1cccc(Oc2ccccc2)n1)C(C)C	FBW7 activator 3.1
CCOC(CCCNc1ncnc2sccc12)OCC	none

From PubChem
